Results reported in PubChem BioAssay AID1628 (Sanford-Burnham Center for Chemical Genomics, 2009).
Out of some 190,000 compounds screened, about 930 (0.49%) were called active.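 How the source made its calls: active means z-score of insulin promoter reporter brightness in nuclei below -3 at 5 µM, with at least 500 cells counted; inconclusive means wells with under 500 cells, flagged as toxic or sparse; inactive means the rest.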 Some of the results follow. Results with a measured potency or affinity are listed apart.

Assay: insulin promoter down-regulators in MIN6 cells, imaging, high-content screening, mouse beta cells (AID 1628)
Conditions: MIN6 insulin promoter GFP reporter, at 5 µM, stronger effect = lower value
With Cc1ccc(N2C(=O)C3C(C(=O)c4ccccc4)=NN(c4ccccc4)C3C2=O)cc1 (centres undefined) the z-score was 3.17 (inactive). For Nn1c(=O)[nH]c2ccccc2c1=O, the z-score was -0.08 (inactive). For c1ccc2c(c1)CCN(CCCNc1nc3ccccc3n3cnnc13)C2, the z-score was -3.05 (active). For COc1ccc(C2CC(C(F)(F)F)n3nc(C(=O)NCc4cn(C)nc4C)c(Cl)c3N2)cc1 (centres undefined), the z-score was -9.71 (active). For COc1ccc(C(=O)N(CN2CCCC2=O)c2ccc(C)cc2)cc1, the z-score was 3.42 (inactive). In the case of COc1ccc(C2=NC(=O)/C(=C\c3cc(OC)c(OC)c(OC)c3)O2)cc1, the z-score is reported as 3.04 (inactive). With CCCOc1ccc(-c2nn(-c3ccccc3)cc2/C=C2\SC(=S)N(C3CCS(=O)(=O)C3)C2=O)cc1 (centres undefined) the z-score was 4.83 (inactive). In the case of CCOC(=O)C1CCCN(CC(=O)Nc2c(C(=O)OC)[nH]c3ccc(C)cc23)C1 (centres undefined), the z-score is reported as -3.29 (active). In the case of Oc1ccc(/C=N/Nc2nc(-c3ccccc3F)nc3ccccc23)c(O)c1, the z-score is reported as 3.69 (inactive). In the case of CCN1/C(=C\C=C(C(C)=O)C(C)=O)Sc2ccccc21, the z-score is reported as 7.73 (inactive). In the case of N#Cc1nc(N2CCOCC2)nc(N2CCOCC2)n1, the z-score is reported as 3.26 (inactive). With Cc1nn(-c2c(Cl)cc(Cl)cc2Cl)c(=O)c2ccccc12 the z-score was 3.38 (inactive). In the case of O=C(NC1C=CS(=O)(=O)C1)c1sc2ccccc2c1Cl (centres undefined), the z-score is reported as 3.86 (inactive). For CCc1ccc(NC(=O)c2cc(C(C)C)on2)cc1, the z-score was 3.36 (inactive). In the case of O=C(OCN1C(=O)c2ccccc2C1=O)c1ccco1, the z-score is reported as -1.25 (inactive). With Cc1ccc(C2CC(=O)NC(SCc3ccccc3)=C2C#N)o1 (centres undefined) the z-score was 3.43 (inactive). For Nc1cc(S(=O)(=O)Nc2ccccc2Cl)ccc1N1CCOCC1, the z-score was 2.18 (inactive). In the case of Cc1oc2ncnc(N)c2c1C, the z-score is reported as 0.96 (inactive). In the case of COc1ccc(C2=CC(c3ccc(OC)c(OC)c3)n3nnnc3N2)c(OC)c1 (centres undefined), the z-score is reported as -3.02 (active). For CCN1CCc2c(sc(NC(=S)NC(=O)c3ccc(Cl)cc3)c2C(N)=O)C1, the z-score was 3.92 (inactive). In the case of Cc1c(N=C2N=C(NC(=O)c3cccs3)c3ccccc32)c(=O)n(-c2ccccc2)n1C, the z-score is reported as 6.23 (inactive). In the case of CC1CCN(S(=O)(=O)c2ccc3c(c2)c(=O)c(C(=O)N2CCCCC2)cn3C)CC1, the z-score is reported as 4.9 (inactive). In the case of Cc1cc2c(ncn2C)c(NS(=O)(=O)c2ccccc2Cl)c1C, the z-score is reported as -4.59 (active). In the case of CCNc1ccc2noc3c2c1C(=O)c1ccccc1-3, the z-score is reported as 4.91 (inactive). With Cc1ccc(NC2=NCC(=O)N2C2CCCC2)c(C)c1 the z-score was 0.57 (inactive). In the case of Fc1ccc(OCCOCCNCC2CCCO2)cc1 (centres undefined), the z-score is reported as 1.23 (inactive). In the case of CCOC(=O)CC1C(=O)NCCN1c1nc2ccc(C)cn2c(=O)c1/C=C1\SC(=S)N(C(C)CC)C1=O (centres undefined), the z-score is reported as 15.3 (inactive). With CCN1CC=C2C(C#N)=C(N)C(C#N)(C#N)C(c3cc(Cl)ccc3Cl)C2C1 (centres undefined) the z-score was 15.3 (inactive). In the case of COc1cc(NC(=O)Cn2cnc3sc(C)c(S(=O)(=O)N4CCN(C)CC4)c3c2=O)cc(OC)c1OC, the z-score is reported as 1.41 (inactive). For CC(=O)N1CCN(Cc2nc3cc(NC(=O)c4ccccc4)ccc3n2C)CC1, the z-score was 3.37 (inactive). In the case of COc1cc(=O)n(C)c2c(OCC3OC(C)(C)OC3(C)C)cccc12 (centres undefined), the z-score is reported as -0.95 (inactive). In the case of CCn1cc(C(=O)O)c(=O)c2cnc(N3CCN(C(=S)Nc4ccc(F)cc4)CC3)nc21, the z-score is reported as -3.18 (active). For CCOC(=O)C(C)S(=O)(=O)c1ccc(C(F)(F)F)cn1 (centres undefined), the z-score was -4.01 (active). For N#Cc1ccsc1NC(=O)COC(=O)c1ccc2ccccc2c1, the z-score was -6.27 (active). For CCc1cc2c(N3CCN(c4nnc(CC)s4)CC3)ncnc2s1, the z-score was -5.09 (active). For O=C1/C(=C/c2ccc(N3CCCC3)cc2)NC(=S)N1C1CC1, the z-score was 12.6 (inactive). With CCOc1cc(NC(=O)c2ccco2)c(OCC)cc1NC(=O)c1cc(OC)c(OC)c(OC)c1 the z-score was -3.03 (active). With CC(=O)Nc1sc2c(c1CN1CCN(c3ccccn3)CC1)CCCC2 the z-score was -1.66 (inactive). With O=C(CSc1nc(Cc2ccccc2)nc2ccccc12)Nc1nc2c(s1)CCCC2 the z-score was -3.54 (active). With CCC(=O)c1cc(F)c(N2CCN(S(=O)(=O)c3ccc(C)cc3)CC2)cc1C the z-score was -4.01 (active). With COc1cccc(/C=N/NC(=O)c2oc3nc(-c4ccccc4)cc(-c4ccco4)c3c2N)c1 the z-score was 3.3 (inactive). With Cc1cccc2c(C(=O)N3CCN(C(=O)c4ccco4)CC3)cc(-c3cccc(Br)c3)nc12 the z-score was -4.53 (active). With CCCNc1nc2c(c(=O)n(C)c(=O)n2C)n1CCc1ccccc1 the z-score was -5.56 (active). With N#Cc1cc([N+](=O)[O-])ccc1N1CCCC1 the z-score was -5.65 (active). For COc1ccccc1/C=N/n1c(N)c(S(=O)(=O)c2cccs2)c2nc3ccccc3nc21, the z-score was -3.63 (active). For COc1cc(/C=N/N=C(\N)c2nonc2N)cc(OC)c1OC, the z-score was 3.59 (inactive). With COCCN1C(=O)/C(=C/c2ccc(N3CCCC3)cc2)SC1=S the z-score was 16.8 (inactive). In the case of CC(=O)c1cccc(NC(=O)c2c(F)c(F)c(F)c(F)c2F)c1, the z-score is reported as 0.06 (inactive). In the case of c1ccc(CCn2nnnc2C(c2cccs2)N2CCN(Cc3ccc4c(c3)OCO4)CC2)cc1 (centres undefined), the z-score is reported as -4.21 (active). With CCn1c(NCCc2ccc(OC)c(OC)c2)nc2c1c(=O)n(C)c(=O)n2C the z-score was -5.44 (active). For CCCCn1c(O)c(/C=C/C=C/C=Nc2ccccc2)sc1=S, the z-score was 4.72 (inactive). For Cc1nn(C)cc1CNC(=O)c1cc2n(n1)C(C(F)(F)F)CC(c1cccs1)N2 (centres undefined), the z-score was -3.69 (active). For CCN(CC)S(=O)(=O)c1cccc(-c2n[nH]c(=S)n2/N=C/c2ccc(C(=O)OC)cc2)c1, the z-score was -4.66 (active). For Cn1cc(C(N)=O)c2ccccc21, the z-score was 0.12 (inactive). With Fc1ccc(NC(=S)NNc2ncc(C(F)(F)F)cc2Cl)c(F)c1 the z-score was -3.64 (active). For COC(=O)c1sc(NC(=O)c2ccco2)nc1C, the z-score was 1.53 (inactive). With Cc1ccc(NC(=O)/C=C/c2ccc([N+](=O)[O-])s2)c(C)c1 the z-score was 13.3 (inactive). For O=C(O)c1cc(-c2ccncc2)nc2ccc(F)cc12, the z-score was 3 (inactive). In the case of COCCNC(=O)Cc1ccc(F)cc1, the z-score is reported as 3.03 (inactive). For COc1cccc(C2=N/C(=C\N(C)C)C(=O)O2)c1, the z-score was 0.86 (inactive). For CC(C)CCNC(=S)Nc1ccc([N+](=O)[O-])cc1, the z-score was -5.03 (active). With Cc1ccc(Cn2c(=N)n(CC(O)c3ccco3)c3ccccc32)cc1 (centres undefined) the z-score was -11.4 (active). In the case of CCNc1nc(N2CCCC2)nc(N2CCCC2)n1, the z-score is reported as -3.04 (active). In the case of COc1cc2c3nnc(-c4ccc(F)cc4)c-3cn(Cc3ccccc3)c2cc1OC, the z-score is reported as 3.81 (inactive).
